Measurements taken from PubChem BioAssay (EPA / NIEHS).
Several values for one entry are separate records, joined by “and”; a condition that tells them apart may be missing. Equal values may be shown once. Results filed as inconclusive are left out. More than one record can exist for a structure, and the calls need not agree. Activity calls are given as the source filed them. Rule for the calls: active = hit-call score of the fitted dose curve at least 0.9, where 1 is the maximum; inconclusive = response in the unintended direction; inactive = score below 0.9.

Legend:
[1] = target: Estrogen receptor (Homo sapiens) (UniProt P03372); assay: OT_ER_ERaERa_0480: Odyssey Thera (OT) 8-hour HEK293T Protein-Complementation Assay for Estrogen Receptor-alpha/-alpha Homodimer (AID 2283351);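 note: rise in fluorescence from reassembled reporter fragments on ERα LBD homodimer in nucleus or whole cell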
Chain of Estrogen receptor (Homo sapiens) (P03372 whole entry, looked up, the tested form may be a part): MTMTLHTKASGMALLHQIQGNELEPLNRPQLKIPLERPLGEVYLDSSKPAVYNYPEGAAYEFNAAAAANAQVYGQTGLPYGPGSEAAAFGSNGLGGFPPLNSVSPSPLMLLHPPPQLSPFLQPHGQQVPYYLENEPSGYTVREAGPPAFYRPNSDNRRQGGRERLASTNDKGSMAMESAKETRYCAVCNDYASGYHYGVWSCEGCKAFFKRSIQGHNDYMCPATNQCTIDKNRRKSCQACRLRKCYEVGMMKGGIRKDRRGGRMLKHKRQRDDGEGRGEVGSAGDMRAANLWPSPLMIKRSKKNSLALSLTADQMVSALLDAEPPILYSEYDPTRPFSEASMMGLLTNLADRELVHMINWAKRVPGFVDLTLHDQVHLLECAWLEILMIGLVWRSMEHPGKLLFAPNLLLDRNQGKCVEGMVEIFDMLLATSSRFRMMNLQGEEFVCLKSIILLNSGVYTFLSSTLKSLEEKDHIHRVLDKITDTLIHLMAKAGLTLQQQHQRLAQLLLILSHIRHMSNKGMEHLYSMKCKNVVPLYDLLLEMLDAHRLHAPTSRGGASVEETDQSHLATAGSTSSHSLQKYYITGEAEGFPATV
Summary of the method: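 Cells were treated for 8 hours, then imaged on a laser scanning plate cytometer. Complementation of reporter fragments fused to the human ERα ligand-binding domain (residues 310-547) in HEK293T gave fluorescence, and gain of signal over vehicle was fitted.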

[2] = target: Androgen Receptor/SRC-1 Co-activator, AR (gene 367) (UniProt P10275); assay: OT_AR_ARSRC1_0960: Odyssey Thera (OT) 16-hour HEK293T Protein-Complementation Assay for Androgen Receptor/SRC-1 Co-activator (AID 2283353);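 note: actives raise the signal above DMSO so potency reflects increased AR and SRC-1 complex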
Summary of the method: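 Stable HEK293T line carries AR and SRC-1 each linked to a Venus fragment; chemicals are applied for 16 h, cells imaged at two wavelengths, and the 488 nm nucleus/cytoplasm ratio is taken as the signal, rising relative to DMSO.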

[3] = target: Androgen Receptor/SRC-1 Co-activator, AR (gene 367) (UniProt P10275); assay: OT_AR_ARSRC1_0480: Odyssey Thera (OT) 8-hour HEK293T Protein-Complementation Assay for Androgen Receptor/SRC-1 Co-activator (AID 2283354);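 note: hits raise the complementation signal above DMSO so AC50 marks enhancers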
Summary of the method: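 Reconstituted split-Venus YFP signal from AR–SRC-1 interaction, read by imaging 8 h post-dose in stable HEK293T lines. The 488 nm nucleus-to-cytoplasm ratio (≥400 cells/image) was fitted upward against DMSO.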

[4] = target: human Peroxisome Proliferator-activated Receptor alpha (PPARa), PPARA (gene 5465) (UniProt Q07869); assay: NVS_NR_hPPARa: NovaScreen (NVS) Nuclear Receptor Binding Assay for human Peroxisome Proliferator-activated Receptor alpha (PPARa) (AID 2283359);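 note: activity means loss of TR-FRET signal versus DMSO baseline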
Summary of the method: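 Loss of TR-FRET binding signal relative to DMSO was measured 1 h after chemical addition to extracted receptor protein. Chemicals were first tested in duplicate at 25 uM, and actives were followed up in concentration series.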

[5] = target: Nuclear receptor subfamily 1 group I member 2 (Homo sapiens) (UniProt O75469); assay: NVS_NR_hPXR: NovaScreen (NVS) Nuclear Receptor Binding Assay for human Pregnane X Receptor (PXR) (AID 2283365);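 note: a drop in FRET signal versus DMSO baseline means the compound binds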
Summary of the method: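 Human PXR binding measured by TR-FRET in a cell-free format, 2 h exposure. Single-concentration duplicates at 25 uM preceded concentration-response retests of actives; endpoint fitted positively relative to DMSO, loss of signal indicating binding.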

[6] = target: rat Androgen Receptor (AR), Ar (gene 24208) (UniProt P15207); assay: NVS_NR_rAR: NovaScreen (NVS) Nuclear Receptor Binding Assay for rat Androgen Receptor (AR) (AID 2283366)
Chain of rat Androgen Receptor (AR), Ar (gene 24208) (P15207 whole entry, looked up): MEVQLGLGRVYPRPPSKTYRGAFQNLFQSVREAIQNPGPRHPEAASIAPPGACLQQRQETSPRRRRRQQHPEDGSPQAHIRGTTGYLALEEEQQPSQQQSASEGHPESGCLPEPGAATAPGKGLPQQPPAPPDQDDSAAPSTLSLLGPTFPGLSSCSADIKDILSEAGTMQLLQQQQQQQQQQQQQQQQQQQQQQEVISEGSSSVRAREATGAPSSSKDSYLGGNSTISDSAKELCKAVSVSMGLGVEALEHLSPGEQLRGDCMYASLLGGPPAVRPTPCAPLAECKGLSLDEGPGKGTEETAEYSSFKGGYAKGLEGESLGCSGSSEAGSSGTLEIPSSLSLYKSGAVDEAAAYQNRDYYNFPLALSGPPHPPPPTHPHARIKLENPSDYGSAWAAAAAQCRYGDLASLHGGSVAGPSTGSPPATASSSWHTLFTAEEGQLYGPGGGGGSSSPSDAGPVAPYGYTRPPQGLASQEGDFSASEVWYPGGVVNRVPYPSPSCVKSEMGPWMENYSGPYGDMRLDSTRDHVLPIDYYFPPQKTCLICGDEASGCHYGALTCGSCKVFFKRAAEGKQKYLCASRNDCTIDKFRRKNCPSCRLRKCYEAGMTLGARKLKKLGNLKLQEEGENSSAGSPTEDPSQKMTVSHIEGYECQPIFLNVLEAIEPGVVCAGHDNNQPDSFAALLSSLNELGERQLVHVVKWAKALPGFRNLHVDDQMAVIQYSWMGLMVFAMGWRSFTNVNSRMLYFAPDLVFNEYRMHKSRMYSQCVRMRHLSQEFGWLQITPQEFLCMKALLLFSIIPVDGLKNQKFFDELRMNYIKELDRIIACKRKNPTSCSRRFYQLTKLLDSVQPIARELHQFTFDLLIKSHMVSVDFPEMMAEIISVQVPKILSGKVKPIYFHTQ
Summary of the method: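 Actives from a duplicate single-concentration (25 uM) primary run went on to concentration series. Displacement of radioligand was counted by filtration and scintillation, 18 h post-dose, using prostate extracts from testosterone-pretreated rats, with DMSO as baseline.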

[7] = tested on: guinea pig Dopamine Transporter (DAT), gene 100714898; assay: NVS_TR_gDAT: NovaScreen (NVS) Transporter Assay for guinea pig Dopamine Transporter (DAT) (AID 2283369);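 note: active compounds lower bound radioligand signal relative to DMSO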
Summary of the method: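 Radioligand displacement on membranes from guinea pig striatum, 2 h exposure, bound label counted by filtration and scintillation. Tested at 25 uM in duplicate, then actives in concentration series to 50 uM; DMSO as negative control.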

[8] = target: Peroxisome proliferator-activated receptor gamma (Homo sapiens) (UniProt P37231); assay: NVS_NR_hPPARg: NovaScreen (NVS) Nuclear Receptor Binding Assay for human Peroxisome Proliferator-activated Receptor gamma (PPARg) (AID 2283370)
Chain of Peroxisome proliferator-activated receptor gamma (Homo sapiens) (P37231 whole entry, looked up): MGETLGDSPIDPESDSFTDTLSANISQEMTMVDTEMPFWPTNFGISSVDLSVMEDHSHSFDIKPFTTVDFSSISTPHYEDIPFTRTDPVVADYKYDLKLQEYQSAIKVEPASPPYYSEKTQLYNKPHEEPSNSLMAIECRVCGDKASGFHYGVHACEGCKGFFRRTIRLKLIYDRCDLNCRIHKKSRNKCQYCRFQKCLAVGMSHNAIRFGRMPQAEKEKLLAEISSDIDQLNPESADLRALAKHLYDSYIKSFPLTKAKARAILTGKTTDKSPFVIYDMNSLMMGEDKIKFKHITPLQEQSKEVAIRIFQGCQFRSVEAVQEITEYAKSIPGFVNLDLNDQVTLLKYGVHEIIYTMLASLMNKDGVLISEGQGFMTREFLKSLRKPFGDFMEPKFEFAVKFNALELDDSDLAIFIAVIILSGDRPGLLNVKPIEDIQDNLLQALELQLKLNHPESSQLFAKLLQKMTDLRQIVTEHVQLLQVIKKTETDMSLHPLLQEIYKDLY
Summary of the method: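 Fluorescence polarization readout of ligand binding to extracted human PPARg, measured at 2 h. Duplicate single-point screen at 25 uM, then concentration-series retesting; activity defined as signal loss versus DMSO.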

[9] = target: T1, Estrogen receptor (Homo sapiens) + Estrogen receptor beta (Homo sapiens) (UniProt P03372+Q92731); assay: OT_ER_ERaERb_0480: Odyssey Thera (OT) 8-hour HEK293T Protein-Complementation Assay for Estrogen Receptor-alpha/-beta Heterodimer (AID 2283352)
T1 sequence (P03372 whole entry, looked up, the tested form may be a part): as the sequence (P03372 whole entry, looked up, the tested form may be a part) above
T1 sequence (Q92731 whole entry, looked up, the tested form may be a part): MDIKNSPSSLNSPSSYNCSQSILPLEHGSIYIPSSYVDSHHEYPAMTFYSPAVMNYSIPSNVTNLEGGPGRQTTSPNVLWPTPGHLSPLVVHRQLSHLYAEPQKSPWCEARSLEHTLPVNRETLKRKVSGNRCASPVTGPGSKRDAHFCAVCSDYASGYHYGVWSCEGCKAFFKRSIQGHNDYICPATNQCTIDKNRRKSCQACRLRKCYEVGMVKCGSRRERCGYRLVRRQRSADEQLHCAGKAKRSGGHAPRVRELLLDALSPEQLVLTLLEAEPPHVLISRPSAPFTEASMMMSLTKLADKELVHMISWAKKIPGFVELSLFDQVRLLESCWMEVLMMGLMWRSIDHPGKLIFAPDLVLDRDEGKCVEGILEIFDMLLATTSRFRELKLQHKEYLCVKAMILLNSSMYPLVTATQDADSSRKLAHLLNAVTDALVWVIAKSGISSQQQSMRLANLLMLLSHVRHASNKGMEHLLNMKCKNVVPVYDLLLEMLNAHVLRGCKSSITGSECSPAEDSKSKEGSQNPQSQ
Summary of the method: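 Fluorescence increase from reconstituted reporter fragments, quantified by laser scanning cytometer, reflects ER-alpha/ER-beta heterodimer formation in human HEK293T cells. Exposure 8 h; positive-direction fitting against DMSO vehicle.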

[10] = target: T1, Estrogen receptor (Homo sapiens) + Estrogen receptor beta (Homo sapiens); assay: OT_ER_ERaERb_1440: Odyssey Thera (OT) 24-hour HEK293T Protein-Complementation Assay for Estrogen Receptor-alpha/-beta Homodimer (AID 2283356);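 note: heteromer of ER alpha and ER beta binding domains; hits raise reporter fluorescence and both agonists and antagonists give an increase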
Summary of the method: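 Fragment complementation between ER alpha (310-547) and ER beta (263-489) ligand-binding domains in HEK293T cells; signal read 24 h post-dosing by laser scanning cytometer. Gain of fluorescence relative to DMSO fitted.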

[11] = target: Estrogen receptor beta (Homo sapiens) (UniProt Q92731); assay: OT_ER_ERbERb_0480: Odyssey Thera (OT) 8-hour HEK293T Protein-Complementation Assay for Estrogen Receptor-beta/-beta Homodimer (AID 2283357);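 note: active means signal gain over DMSO baseline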
Chain of Estrogen receptor beta (Homo sapiens) (Q92731 whole entry, looked up, the tested form may be a part): as above
Summary of the method: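 ER-beta LBD homodimer PCA stably expressed in HEK293T; 8 h compound exposure, then formaldehyde fixation and Draq5 staining. Gain in nuclear/cytoplasmic fluorescence intensity versus DMSO vehicle, read on laser scanning cytometer.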

[12] = target: PGR (gene 5241) (UniProt P06401); assay: NVS_NR_hPR: NovaScreen (NVS) Nuclear Receptor Binding Assay for human Progestron Receptor (PR) (AID 2283360);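 note: active means loss of bound radioligand signal versus DMSO baseline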
Chain of PGR (gene 5241) (P06401 whole entry, looked up): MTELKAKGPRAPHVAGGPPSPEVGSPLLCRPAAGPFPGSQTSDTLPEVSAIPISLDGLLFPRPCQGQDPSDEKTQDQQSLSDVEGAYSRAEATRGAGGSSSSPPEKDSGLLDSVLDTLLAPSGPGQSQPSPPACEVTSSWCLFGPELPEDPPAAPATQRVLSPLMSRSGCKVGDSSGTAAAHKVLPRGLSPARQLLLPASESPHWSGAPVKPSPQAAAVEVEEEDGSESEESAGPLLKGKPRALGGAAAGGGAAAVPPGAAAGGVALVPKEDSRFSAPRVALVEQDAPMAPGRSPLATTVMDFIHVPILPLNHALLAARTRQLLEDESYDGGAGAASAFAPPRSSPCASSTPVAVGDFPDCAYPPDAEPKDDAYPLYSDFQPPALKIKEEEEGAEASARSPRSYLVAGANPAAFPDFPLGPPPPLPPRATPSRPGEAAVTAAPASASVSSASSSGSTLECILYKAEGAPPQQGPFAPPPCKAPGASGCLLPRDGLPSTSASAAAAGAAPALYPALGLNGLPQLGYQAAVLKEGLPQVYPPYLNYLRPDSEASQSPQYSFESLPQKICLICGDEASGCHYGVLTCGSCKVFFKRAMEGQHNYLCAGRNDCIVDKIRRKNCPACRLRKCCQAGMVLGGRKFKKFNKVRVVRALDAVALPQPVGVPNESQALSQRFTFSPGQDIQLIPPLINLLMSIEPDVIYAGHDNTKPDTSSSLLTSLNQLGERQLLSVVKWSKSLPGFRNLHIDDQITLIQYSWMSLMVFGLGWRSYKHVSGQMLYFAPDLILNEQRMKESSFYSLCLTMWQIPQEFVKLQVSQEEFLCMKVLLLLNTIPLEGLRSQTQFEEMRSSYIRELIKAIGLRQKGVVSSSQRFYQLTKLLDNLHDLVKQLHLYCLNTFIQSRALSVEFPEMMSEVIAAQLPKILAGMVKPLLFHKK
Summary of the method: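 Radioligand competition binding on receptor extracted from T47D cells, read by scintillation counting 18 h after dosing. Loss of signal versus DMSO; primary screen in duplicate at 25 uM, actives followed in concentration series.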

[13] = target: Retinoic acid receptor alpha (Homo sapiens) (UniProt P10276); assay: NVS_NR_hRARa_Agonist: NovaScreen (NVS) Nuclear Receptor Binding Assay for human Retinoic Acid Alpha Receptor Agonism (RAR) (AID 2283361)
Chain of Retinoic acid receptor alpha (Homo sapiens) (P10276 whole entry, looked up): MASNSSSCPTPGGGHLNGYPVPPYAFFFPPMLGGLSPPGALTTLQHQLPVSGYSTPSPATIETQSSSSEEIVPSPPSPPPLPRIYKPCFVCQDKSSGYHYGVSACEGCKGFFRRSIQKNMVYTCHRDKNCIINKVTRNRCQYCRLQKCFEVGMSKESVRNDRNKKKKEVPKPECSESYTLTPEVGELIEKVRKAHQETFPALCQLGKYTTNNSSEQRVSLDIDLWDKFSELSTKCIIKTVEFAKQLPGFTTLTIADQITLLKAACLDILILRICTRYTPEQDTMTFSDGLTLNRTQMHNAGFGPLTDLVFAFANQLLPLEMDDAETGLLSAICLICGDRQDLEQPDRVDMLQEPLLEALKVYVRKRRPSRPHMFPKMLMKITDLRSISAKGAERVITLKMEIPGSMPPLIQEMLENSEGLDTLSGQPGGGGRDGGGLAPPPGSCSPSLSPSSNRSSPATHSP
Summary of the method: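 Agonist-mode TR-FRET binding format using extracted protein, measured at 2 h post-dosing. Initial duplicate single-point screen at 25 uM preceded concentration series for actives; activity was normalized to DMSO baseline.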

[14] = target: Glucocorticoid receptor (Homo sapiens) (UniProt P04150); assay: NVS_NR_hGR: NovaScreen (NVS) Nuclear Receptor Binding Assay for human Glucocorticoid Receptor (GR) (AID 2283363);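 for AC50: activity is loss of specific radioligand binding signal relative to DMSO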
Chain of Glucocorticoid receptor (Homo sapiens) (P04150 whole entry, looked up): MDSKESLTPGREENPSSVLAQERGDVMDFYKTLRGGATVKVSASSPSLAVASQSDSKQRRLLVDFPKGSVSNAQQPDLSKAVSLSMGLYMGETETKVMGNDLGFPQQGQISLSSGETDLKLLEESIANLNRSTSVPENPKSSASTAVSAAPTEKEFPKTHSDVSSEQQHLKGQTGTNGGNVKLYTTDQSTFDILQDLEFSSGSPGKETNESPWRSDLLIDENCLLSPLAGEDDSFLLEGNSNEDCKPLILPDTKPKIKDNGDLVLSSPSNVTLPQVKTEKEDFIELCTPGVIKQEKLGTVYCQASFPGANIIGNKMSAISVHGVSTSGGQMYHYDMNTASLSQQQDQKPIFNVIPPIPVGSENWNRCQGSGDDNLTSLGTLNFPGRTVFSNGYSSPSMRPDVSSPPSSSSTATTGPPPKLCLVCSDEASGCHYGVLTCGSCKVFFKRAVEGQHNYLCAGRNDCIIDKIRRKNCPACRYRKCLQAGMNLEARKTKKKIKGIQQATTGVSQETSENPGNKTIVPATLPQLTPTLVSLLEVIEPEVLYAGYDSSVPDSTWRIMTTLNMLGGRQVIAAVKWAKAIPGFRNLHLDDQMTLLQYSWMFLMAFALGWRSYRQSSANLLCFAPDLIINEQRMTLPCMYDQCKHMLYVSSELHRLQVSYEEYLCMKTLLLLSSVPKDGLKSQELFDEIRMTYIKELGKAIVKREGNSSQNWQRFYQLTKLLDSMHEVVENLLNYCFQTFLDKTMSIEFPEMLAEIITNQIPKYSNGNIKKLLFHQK
Summary of the method: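 Compounds first tested in duplicate at 25 uM, actives followed up in concentration series. Binding to extracted GR protein measured as competitive radioligand displacement, filter scintillation read 16 h post-dosing, normalised to DMSO.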

[15] = target: Bile acid receptor (Homo sapiens) (UniProt Q96RI1); assay: NVS_NR_hFXR_Antagonist: NovaScreen (NVS) Nuclear Receptor Binding Assay for human Farnesoid X Receptor Antagonism (FXR) (AID 2283350)
Summary of the method: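 Antagonist-format time-resolved FRET binding assay with extracted human receptor protein, read 1 hour after compound addition. Compounds first screened at 25 uM in duplicate, then actives tested in concentration series, with loss of signal relative to DMSO.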

[16] = target: human Thyroid Receptor Alpha (TRa), THRA (gene 7067) (UniProt P10827); assay: NVS_NR_hTRa_Antagonist: NovaScreen (NVS) Nuclear Receptor Binding Assay for human Thyroid Receptor Alpha Antagonism (TRa) (AID 2283362);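 note: activity is loss of signal relative to DMSO baseline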
Summary of the method: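 Actives from a duplicate 25 uM single-point screen were retested in concentration series. The cell-free antagonist-format binding assay was read by AlphaLISA chemiluminescence at 1 h, scored as signal loss relative to DMSO.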

Measured: AC50

O=C(c1ccccc1)C1CCCCC1
inactive: [1] | [2] | [3] | [4] | [5] | [6] | [7] | [8]
active: [1] 56.4 µM and 39.5 µM | [6] 6.52 µM

O=C(c1ccc(O)cc1O)c1ccc(O)cc1O
inactive: [13] | [8]
active: [1] 6.81 µM and 6.26 µM and 6.64 µM | [9] 2.03 µM and 1.72 µM and 2.14 µM | [2] 10.2 µM and 9.93 µM and 10.7 µM | [3] 11.1 µM and 8.01 µM and 9.37 µM | [10] 12.6 µM and 8.31 µM and 9.09 µM | [11] 1.6 µM and 1.63 µM and 1.4 µM | [12] 11.2 µM | [13] 25 µM and 33.4 µM | [14] 9.33 µM and 8.91 µM and 10.9 µM | [6] 7.84 µM [middle of 4 runs] | [8] 40.4 µM

CCN(CC)C(=O)c1cccc(C)c1
inactive: [15] | [1] | [10] | [11] | [8]

CCOC(=O)C(C)Oc1ccc(Oc2cnc3cc(Cl)ccc3n2)cc1 (centres undefined)
inactive: [1]

CC1(C)C(C=C(Cl)Cl)C1C(=O)OCc1cccc(Oc2ccccc2)c1 (centres undefined)
inactive: [1] | [2] | [3] | [12] | [14] | [6]

Cc1nn(C)c(Oc2ccccc2)c1C=NOCc1ccc(C(=O)OC(C)(C)C)cc1
inactive: [1] | [9] | [2] | [3] | [10] | [11] | [12] | [7]

CCOC(=O)c1ccc(O)cc1
active: [1] 59.9 µM and 41.1 µM and 59.6 µM | [9] 30.6 µM and 27.1 µM and 28 µM | [10] 32.2 µM and 26.9 µM and 26.8 µM | [11] 27.8 µM and 33.1 µM and 31.7 µM
inactive: [1] | [9] | [10] | [11] | [4]

S=C(S)NCCNC(=S)S.[Mn+2].[S-]C([S-])=NCCN=C([S-])[S-].[Zn+2]
active: [16] 7.34 µM

CCCCC(CC)COC(=O)c1ccccc1C(=O)O (centres undefined)
inactive: [16]
